Measurements as given in PubChem BioAssay (NCI).
This is part of a sample that, as a whole, favours compounds with a hit. Of some 83,000 tested, about 20% had one in any assay.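 Growth was measured after 48 h exposure to one concentration of compound in 96-well plates. Values under 10 count as active.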 The source made the active and inactive calls.

The molecules below were run on MDA-MB-468 breast (assay: NCI-60 one-dose screen, 48 h (100 = growth as untreated, 0 = no growth, -100 = all killed)). Conditions: 10 µM unless noted.

Row | SMILES | growth
1 | COc1ccc(-c2oncc2-c2cc(OC)c3c(c2)OCO3)cc1 | 10.3% (inactive)
2 | COc1ccc2c(c1)c(-c1noc(C(=O)c3cn(C)c4ccc(Br)cc34)n1)cn2C | 120% (inactive)
3 | CN1CCN(c2ccc(/C=C/C(=O)c3ccc(O)cc3)cc2)CC1 | 89.5% (inactive)
4 | CCN1C(=O)N(CC)C2Nn3c(s/c(=C\c4ccc(OC)cc4)c3=O)=NC21 (centres undefined) | 14.1% (inactive)
